OPRK1 antag MB – antagonists of human kappa opioid receptor OPRK1, Maybridge library | Kappa-type opioid receptor (Homo sapiens), P41145 | OPRK1 cells, antagonist mode, fluorescence readout | inhibition, % at 9 µM | 16,000 tested, 0.4% active | AID 652031, 2013; in the data active = inhibition above about 50%
TLR4 MyD88 blk – inhibitors of human TLR4-MyD88 binding; AID 811, 2007; Cell-based TLR4-MyD88 binding inhibition assay; Toll-like receptor 4 (Homo sapiens), O00206; 16,000 tested, 0.06% active; inhibition, % at 10 µM; in the data active = inhibition above about 45%
Active calls of the source: *; nt = no result given. An excerpt weighted towards active compounds, which were near 0.48% of everything screened.

SMILES	OPRK1 antag MB	TLR4 MyD88 blk
CN(C)/C=C(\C#N)C(=O)N1CCCC1	7	-6
CC(C)(C)OC(=O)N1CCCN(C(=O)C2=CN3C=C(C(F)(F)F)C=C(Cl)C3N2)CC1 (stereo not given)	-33	6
COC(=O)/C=C1\SC(c2ccccc2)=NC1=O	-4	-1
Cc1cc(C(=O)NNc2cc(C(F)(F)F)ccc2Cl)n(C(C)(C)C)n1	-3	-9
c1ccc(-c2cc3ncnc(NCc4ccc5c(c4)OCO5)c3s2)cc1	61*	-2
CC(C)(C)c1nc(SCC(=O)c2ccc([N+](=O)[O-])cc2)n[nH]1	4	2
CC(=O)N1CCC(NC(=O)Oc2ccc(Cl)cc2)CC1	4	3
N/C(=N\NC(=O)c1cccc(C(F)(F)F)c1)c1cnccn1	22	2
CC12CCC(=O)C=C1CCC2=O (stereo not given)	-10	53*
Fc1cc(F)cc(Cc2nc(-c3cccs3)no2)c1	3	6
COC(=O)/C=C1\SC(=Nc2ccc(Cl)cc2)N(c2ccc(Cl)cc2)C1=O	65*	-23
C#Cc1cccc(NC(=O)c2sc3nc4c(c(-c5cccs5)c3c2N)CCCC4)c1	65*	-4
CSc1nc2c(c(-c3cccs3)c1C#N)CCCC2	12	4
CCC(C)(C)OC(=O)c1cc([N+](=O)[O-])cc2c1-c1ccc([N+](=O)[O-])cc1C2=O	41	-1
CCCCCCCCCCCC(=O)ON1C(=O)CCC1=O	50*	4
COc1cc(C(F)(F)F)c(C(=O)NC2(O)C(=O)c3ccccc3C2=O)cn1	8	11
O=C(Nc1ccc(Cl)cc1)n1nccc1/C=C/c1cccs1	2	0
S=c1[nH]nc(-c2ccccc2)n1/N=C/c1cccs1	3	-8
O=C(Nc1ccc(Cl)cc1Cl)c1cc([N+](=O)[O-])cc2c1-c1ccc([N+](=O)[O-])cc1C2=O	53*	-4
O=C(/C=C/c1cc(-c2ccccc2)c(C(F)(F)F)s1)c1cccs1	63*	-34
COC(=O)c1cnn(-c2ccc(Cl)cc2)c1C=C(C#N)C#N	75*	-15
N#CCc1ccc(NC2(C#N)CCCCC2)cc1	15	-6
CCOC(=O)Sc1nc(-c2cccc([N+](=O)[O-])c2)cn1C(=O)OCC	-4	-5
N#CCOc1c(Cl)cccc1Cl	5	4
COC(=O)c1cnn(-c2ccc(Cl)cc2)c1C=Nc1ccc(C)cc1	3	-5
SMILES	OPRK1 antag MB	TLR4 MyD88 blk
CC1=C(OC(=O)c2cccs2)C(=O)CC1	19	-4
O=c1c2cc(-c3ccccc3)sc2nnn1/N=C/c1cccs1	71*	14
CCOC(=O)CNC(=O)CSc1ncccn1	-2	-4
COc1ccc(NC(=O)c2cccs2)cn1	-4	10
CC1CN(c2ccc(NC(=S)NN)cc2)CC(C)O1 (stereo not given)	15	-6
CC(=O)N1CCC(C(=O)O/N=C(\N)c2ccc(Cl)cc2)CC1	126*	11
N#Cc1cnc(Oc2ccc(Cl)cc2)nc1N	15	-1
O=c1c(Cc2ccc(Cl)c(Cl)c2)csc2ccccc12	-18	0
CCCCCCCCCCCC(=O)NN	26	3
Cc1ccc(-c2cc(Cc3ccc(-c4cccs4)s3)c(=O)[nH]n2)cc1	9	-9
O=C1C=CC(=O)N1C1CCCCCCCCCCC1	10	4
Cc1cc(C(=O)O/N=C(\N)c2c(-c3c(Cl)cccc3Cl)noc2C)no1	10	3
CC(=O)N/C(=C/c1ccc2c(c1)OCO2)C(=O)O	21	2
CS(=O)(=O)CS(=O)(=O)Nc1cccc(OC(F)(F)F)c1	26	nt
O=S(=O)(c1ccc2ccccc2c1)N1CCCN(Cc2c(F)cccc2Cl)CC1	-2	9
COC(=O)c1ccc(CNC(=O)Nc2ccc(C(=O)OC)cc2C)cc1	-22	1
COC(=O)c1cc(=O)n2c(-c3cccs3)nnc2s1	15	2
O=S(=O)(c1ccc(-n2cccn2)cc1)N1CCN(C2c3ccccc3-c3ccccc32)CC1	-4	13
O=C(Nc1ccc(Br)c(C(F)(F)F)c1)c1ccc(CN2C(=O)c3ccccc3C2=O)o1	1	4
FC(F)(F)c1ccnc(NCc2ccc3c(c2)OCO3)n1	-2	2
CCOC(=O)C(N)CCCCN (stereo not given)	27	8
Oc1c(Cl)c2nc3ccccc3nc2c2ccccc12	22	9
NC(=NC(=O)c1cccc(C(F)(F)F)c1)c1ccc(C(F)(F)F)cn1	58*	-1
Cc1cc(NC(=O)c2cc(-c3ccccc3)c(C(F)(F)F)s2)on1	4	-7
COc1ccc([N+](=O)[O-])c(C=C(C#N)C#N)c1OC	12	1
CCOC(=O)[C@@H](N)CCSC	52*	0
COc1cccc(/C=C(\C#N)c2ccc([N+](=O)[O-])cc2)c1OC	69*	-3
O=Cc1c(O)c2ccccc2c2ccccc12	72*	0
COc1cccc2c1c(NC(=O)c1cc(C)on1)nn2C	-13	4

Bioassay records: PubChem BioAssay, The Scripps Research Institute Molecular Screening Center
